A selection: hits, their analogues and other compounds. The true share with any hit is near 3.6%.
FUS yeast rescue = rescues growth of FUS-expressing yeast; Potency, µM (series often up to 76.6 µM), most hits filed as activators; S. cerevisiae FUS-expressing, growth rescue, OD600, 24 h; actives 0.24% (n = 390,000); further: nearly all actives have a fitted effect of over 55% in size
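S. cerevisiae expressing FUS from galactose induction served as the toxicity model. Growth after 24hr at 30C, read as absorbance at 600 nm, indicates suppression of toxicity; compounds dosed at several concentrations.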
ClpP mod = qHTS Assay for Activators of ClpP | Potency, µM (titrated, usually from 57.5 µM) | ATP-dependent Clp protease proteolytic subunit (Bacillus subtilis (strain 168)), P80244 | actives 1.9% (n = 340,000) | purified B. subtilis ClpP, FRET peptide cleavage, 20 min; active means well fitted falling curve with a large enough effect; inconclusive means small, poorly fitted or top-dose-only effect; inactive means no such curve, though single readings can be large or run the other way; further: the source files actives as falling curves though it sought activators and does not explain the sign; nearly all actives have a fitted effect of over 65% in size
Target sequence (P80244 whole entry, looked up): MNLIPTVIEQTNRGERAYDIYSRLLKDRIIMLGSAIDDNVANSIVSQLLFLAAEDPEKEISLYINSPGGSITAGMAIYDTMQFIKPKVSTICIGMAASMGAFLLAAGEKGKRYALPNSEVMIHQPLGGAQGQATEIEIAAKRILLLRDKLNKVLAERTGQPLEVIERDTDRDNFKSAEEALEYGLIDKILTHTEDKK
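Buffer: 100 mM Tris/HCl pH8, 100 mM KCl, 0.05% low protease BSA, 2.5% glycerol, 0.01% Tween-20. ClpP 10 microg/mL final; 20 min RT; delta FRET normalized to ADEP and DMSO controls.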
Abeta yeast res = compounds reversing amyloid beta toxicity in yeast; yeast expressing A-beta42, growth rescue, OD600, 48 h; response scale: 0% DMSO, 100% iron-clioquinol control; Potency, µM (titrated, usually from 46.1 µM), most hits filed as activators; actives 0.063% (n = 410,000); further: nearly all actives have a fitted effect of over 55% in size
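Yeast growth medium received pinned compounds, then yeast cells expressing toxic A-beta were added; plates incubated at 30 C for 48 hr. Growth read as absorbance at 600 nm, normalized to DMSO and equimolar FeCl3 plus clioquinol controls.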
Mm-Cpn inhibitor = inhibitors of Methanococcus maripaludis chaperonin TRiC (MmCpn) | AID 504842 | Potency, µM (titrated, usually from 76.9 µM), actives largely listed as inhibitors | purified Mm-Cpn ATPase, ADP Transcreener TR-FRET | actives 0.031% (n = 330,000); further: nearly all actives have a fitted effect of over 80% in size
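TR-FRET (320 nm excitation; 590 and 665 nm emission) reports ADP made from 10 uM ATP by 25 nM enzyme; compounds were preincubated 10 min, reaction run 30 min, both at 37°C.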
TDP-43 yeast inh = rescues yeast growth from TDP-43 toxicity; TDP-43 expressing yeast growth rescue, BacTiter-Glo, 24 h; Potency, µM (highest dose often 46.1 µM), most hits filed as activators; actives 1.8% (n = 410,000); AID 652104; further: nearly all actives have a fitted effect of over 50% in size
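Readout is BacTiter-Glo luminescence of cell growth, so inhibitors register as activators. TDP-43-expressing yeast at OD600=0.02 in galactose medium, after raffinose pregrowth to mid-log, were incubated with compound for 24 hr at 30 deg C.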
aSyn yeast inh = rescues yeast growth from alpha-synuclein toxicity; Yeast expressing alpha-synuclein, growth rescue, BacTiter-Glo, 24 h; Potency, µM (series often up to 46.1 µM), usual class: activators; actives 0.14% (n = 370,000); AID 652106; further: nearly all actives have a fitted effect of over 65% in size
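Readout is rescue of growth in alpha-synuclein-expressing yeast, so inhibitors of toxicity appear as activators. Growth after 24 hr at 30 deg C in galactose medium is quantified by luminescence.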
A number is an active result; . = inactive; ? = inconclusive; / = no result shown; [ ] = another dose, or the depositor's remark. Unless noted, the call rests on the fitted dose curve; in most records, active means well fitted curve in the direction sought with a large enough effect; inconclusive means small, poorly fitted or top-dose-only effect, or another doubt; inactive means no such curve, though single readings can be large; an effect the other way counts as inactive or inconclusive.

SMILES | FUS yeast rescue | ClpP mod | Abeta yeast res | Mm-Cpn inhibitor | TDP-43 yeast inh | aSyn yeast inh
Cc1ccc(S(=O)(=O)NCCCCCC(=O)Nc2ccccc2C)cc1 | . | . | . | . | . | .
COc1ccccc1C(=O)Nc1cccc(C(=O)OCc2cc(=O)n3nc(C)sc3n2)c1 | . | . | . | / | . | /
COc1ccc(CC2S/C(=N/N=C/c3ccc(O)cc3)NC2=O)cc1 (stereo not given) | . | / | . | . | . | .
COc1ccccc1CNC(=O)CSc1nc(-c2ccccc2)cn1N | . | . | . | . | . | .
O=C(Cc1ccc(S(=O)(=O)N2CCOCC2)s1)N1CCN(S(=O)(=O)c2ccccc2[N+](=O)[O-])CC1 | 22.4µM | . | . | / | . | .
Cc1ccccc1-n1c(SCc2csc(Nc3ccccc3)n2)nnc1-c1cccnc1 | . | . | . | . | . | .
Cc1cc(Nc2cccc(C(F)(F)F)c2)nc2ccc(NC(=O)Cc3ccc(Cl)cc3)cc12 | . | . | . | / | 14µM | /
O=[N+]([O-])c1ccc(CNc2cccc(F)c2)s1 | . | . | ? | . | 11µM | .
O=C(COC(=O)Cc1c(Cl)cccc1Cl)NCC1CCCO1 (stereo not given) | . | 25µM | . | . | . | .
CC(C)C1N=C(NC(=O)OCc2ccccc2)NC1=O (stereo not drawn) (tested in a mixture with another compound) | . | / | / | / | / | /
c1ccc(-c2nnc3sc(-c4ccncc4)nn23)cc1 | . | . | . | . | . | .
O=C(O)C1C2C=CC(C2)C1C(=O)NCc1ccc(Cl)c(Cl)c1 (stereo not given) | . | . | . | . | 20µM | .
COC(=O)c1ccc(-c2ccco2)n1Cc1ccccc1Cl | . | 28.2µM | . | . | . | .
CCc1cccc(CC)c1NC(=O)NC1CCCCC1 | / | . | . | . | . | .
Cc1cccc(N2C(=O)CC(Sc3ccccc3C(=O)O)C2=O)c1 (stereo not given) | . | . | . | . | ? | .
Cc1ccc(NC(=O)c2cccs2)cc1 | 28µM | . | . | . | . | .
COc1ccc(-c2noc3c2-c2nc(-c4ccccc4C)sc2CC3)cc1 | . | 25.1µM | . | / | . | .
COc1cc2[nH]c3c(=O)n(CCN(C(C)C)C(C)C)cnc3c2cc1OC | . | 28.2µM | . | . | . | .
CCCNC(=O)C1(C)CCN(C(=O)C2(c3ccc(Cl)cc3)CCCC2)C1 (stereo not given) | . | . | . | / | ? | .
Cc1nn(C)c(C)c1NC(=O)c1cc2nc(-c3ccco3)cc(C(F)(F)F)n2n1 | . | / | . | . | . | .
N#CC1=C(N)N(c2ccccc2)C(c2cccc([N+](=O)[O-])c2)C1(C#N)C#N (stereo not given) | / | . | . | . | . | .
NS(=O)(=O)c1ccc(CCNC(=O)c2nc(SCc3ccccc3F)ncc2Cl)cc1 | . | . | . | / | . | /
CCCCC(=O)Nc1ncc([N+](=O)[O-])s1 | . | / | . | . | 16µM | .
Cc1nc2ccc(NS(=O)(=O)c3ccc(F)cc3F)cc2s1 | / | . | . | . | 13µM | .
O=C1N=C(N2CCCCC2)S/C1=C\c1ccc(Cl)cc1 | . | . | . | . | . | .
SMILES | FUS yeast rescue | ClpP mod | Abeta yeast res | Mm-Cpn inhibitor | TDP-43 yeast inh | aSyn yeast inh
CCOc1nc(N=C(N)N)nc2c(C)cccc12 | ? | 15.8µM | . | . | . | .
Cc1ccc2nc(-c3ccc(C)o3)c(Nc3ccc(F)cc3)n2c1 | / | ? | / | / | / | .
COC(=O)c1cccc(NC(=O)c2ccc(OC)c(Cl)c2)c1 | . | / | . | . | 11µM | .
CC(C)N1CCc2c(sc(N)c2C#N)C1 | . | 25µM | . | . | . | .
Cc1cc2oc(C(=O)Nc3c(C(=O)Nc4ccccc4)oc4ccccc34)cc(=O)c2cc1C | . | . | . | / | . | /
CCOC(=O)c1ccccc1NC(=O)CN(c1ccccc1OC)S(=O)(=O)c1ccc(C)cc1 | . | . | . | / | . | /
CSCCC(c1nc2ccccc2[nH]1)n1c(=O)c(-c2cc3ccccc3[nH]2)nc2ccccc21 (stereo not given) | . | ? | ? | / | 18µM | .
COc1ccccc1C(=O)Nc1ccccc1C(=O)OCc1cc(=O)n2c(C)csc2n1 | . | . | . | / | . | /
CCc1cc(C(=O)Cc2ccc(F)cc2)c(O)cc1O | . | . | . | . | 13µM | .
COc1ccc2c(c1)CC/C2=N\OC(=O)c1ccccc1C | . | / | . | . | ? | .
COc1ccc(Cn2c(CNC(=O)Cc3ccc(OC)c(OC)c3)nc3cccnc32)cc1 | . | . | . | / | . | /
Cc1c(Br)c([N+](=O)[O-])nn1CC(=O)NCc1ccco1 | . | 35µM | . | . | . | .
Cc1c(OC(C)C(=O)N[C@H](C(=O)O)c2ccccc2)ccc2c3c(c(=O)oc12)CCCC3 (stereo not given in full) | . | . | . | . | . | .
Fc1cccc(F)c1CSc1nc2ccccc2[nH]1 | . | . | . | . | 12.6µM | .
Cc1cccc(CSc2nc3c(sc4ccccc43)c(=O)n2CCC(=O)NC(C)C)c1 | . | . | . | / | . | /
O=C(NC12CC3CC(CC(C3)C1)C2)c1ccc(-c2ccc(Br)cc2)o1 | / | 32µM | . | . | . | .
C/C(=N\Nc1cc(-c2ccccc2)nc(-c2ccccc2)n1)c1ccc(O)c(C)c1 | . | . | . | . | 15.8µM | .
Fc1ccccc1C1=NC(c2ccc(C(F)(F)F)cc2)=Nc2ccccc2N1 | . | . | . | / | ? | /
O=C(CSCC(=O)N1CCCCC1)Nc1nc(-c2ccc(Cl)s2)cs1 | . | . | . | . | 20µM | .
O=C1C=C(c2ccc(O)cc2)C[C@@H](c2ccc3c(c2)OCO3)C1 | . | . | . | . | . | .
COc1cccc(CNC(=O)COC(=O)c2cc([N+](=O)[O-])ccc2N2CCCC2)c1 | / | . | . | ? | 35.5µM | .
CC1CCN(C(=O)Cn2ncc3c4ccccc4n(Cc4ccc(Cl)cc4)c3c2=O)CC1 | . | . | . | / | .[9.22 µM] | /
O=C(Nc1cccnc1)c1sc(Nc2ccccc2F)nc1-c1ccccc1 | . | 18µM | . | . | . | .
CC(=O)NC(Cc1ccc(Cl)cc1)C(=O)NCC(N)C(=O)c1ccccc1 (stereo not given) | / | . | / | / | / | .

Screens: PubChem, National Center for Advancing Translational Sciences (NCATS)
